Rows were chosen to be rich in hits. Some 11% of all compounds tested hit in one or more screens of this group.
G9a block = inhibitors of human histone lysine methyltransferase G9a; Q96KQ7; G9a H3K9 monomethylation, AlphaScreen, 2 h; Potency, µM (series often up to 102 µM), usual class: inhibitors; actives 8.8% (n = 350,000); further: nearly all actives have a fitted effect of over 75% in size
Target sequence (Q96KQ7 913-1193 limits assumed): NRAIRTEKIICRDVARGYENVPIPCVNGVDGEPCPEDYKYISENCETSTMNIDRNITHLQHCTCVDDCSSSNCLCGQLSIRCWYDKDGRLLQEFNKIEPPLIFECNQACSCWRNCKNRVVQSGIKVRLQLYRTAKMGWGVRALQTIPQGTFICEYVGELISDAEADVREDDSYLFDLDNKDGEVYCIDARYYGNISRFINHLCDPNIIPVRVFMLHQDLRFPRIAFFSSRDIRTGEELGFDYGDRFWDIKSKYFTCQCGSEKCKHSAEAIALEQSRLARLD
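AlphaScreen read-out: biotin-H3K9 peptide (500 nM) methylation by 20 nM enzyme with 20 uM SAM, 2 h at room temperature after 15 min compound preincubation; anti-monomethyl H3K9 antibody plus donor/acceptor beads, 10 min dark.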
PLK1 PBD block = blocks phosphopeptide binding to human PLK1 polo-box domain; P53350; Plk1 PBD binding of FITC phosphopeptide, fluorescence polarization; Potency, µM, hits mostly inhibitors; actives 2.8% (n = 360,000); AID 720504; further: series mostly up to about 57 µM; nearly all actives have a fitted effect of over 65% in size
HP1b chromo inh = blocks HP1-beta chromodomain binding to methylated histone tails | actives 0.56% (n = 390,000) | AlphaScreen HP1-beta / biotin-H3K9me3 peptide binding | P83916 | Potency, µM (titrated, usually from 114 µM), most hits filed as inhibitors; further: nearly all actives have a fitted effect of over 70% in size
Target sequence (P83916 whole entry, looked up): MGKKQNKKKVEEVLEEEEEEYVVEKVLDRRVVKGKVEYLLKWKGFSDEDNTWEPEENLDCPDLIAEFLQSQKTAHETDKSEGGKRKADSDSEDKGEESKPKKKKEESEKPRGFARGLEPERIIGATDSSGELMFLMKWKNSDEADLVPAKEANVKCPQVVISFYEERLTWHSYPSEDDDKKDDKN
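Compound inhibition of the preformed complex between 50 nM HP1-beta and 50 nM biotinylated H3K9me3 peptide was read by AlphaScreen. Buffer was PBS pH 7.4 with 0.01% Tween-20. Incubations ran 30 min at room temperature, with 10 ug/mL donor/acceptor beads.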
VDR inh = blocks the human vitamin D receptor. P11473. VDR-SRC2-3 peptide fluorescence polarization, 2 h. Potency, µM, most hits filed as inhibitors. actives 0.93% (n = 400,000). AID 504847
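Compounds are added to VDR with labelled SRC2-3 coactivator peptide and held 2 h at room temperature. Inhibition of the VDR–peptide interaction is then read as a change in fluorescence polarization.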
BAZ2B inh = blocks human BAZ2B. AlphaScreen BAZ2B-H3K14Ac peptide displacement. AID 504333. actives 4.4% (n = 360,000). Potency, µM (top dose mostly 114 µM), most hits filed as inhibitors. Q9UIF8; further: nearly all actives have a fitted effect of over 60% in size
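Protein-peptide AlphaScreen: BAZ2B 50 nM, b-H3K14Ac 50 nM, 1x PBS pH 7.4 + 0.01% Tween-20. Preincubation 30 min RT; cpd 30 min RT (top 110 uM); beads 20 min RT, light-protected.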
JMJD2A Tudor inh = blocks the human JMJD2A Tudor domain; O75164; AlphaScreen JMJD2A-Tudor / H3K4me3 peptide binding; Potency, µM (highest dose often 114 µM), hits mostly inhibitors; actives 4.4% (n = 390,000); further: nearly all actives have a fitted effect of over 50% in size
VDR inh confirm = confirmation of human vitamin D receptor inhibitors; Potency, µM, most hits filed as inhibitors; VDR-coactivator inhibition assay, qHTS confirmation; actives 89% (n = 840); shares compounds with VDR inh
VDR FP fluor = confirmation of human VDR-coactivator binding inhibitors, fluorescein label; shares compounds with VDR inh; VDR-coactivator binding, fluorescein fluorescence polarization; Potency, µM (top dose mostly 57.1 µM), usual class: inhibitors; actives 48% (n = 840); AID 602200
VDR bla = VDR (human) inhibition, cell-based beta-lactamase validation | shares compounds with VDR inh | VDR beta-lactamase reporter cells, FRET ratio; cells co-treated with VDR agonist LG190178 | Potency, µM (top dose mostly 46.1 µM), most hits filed as inhibitors | actives 23% (n = 840) | AID 602202
VDR viability = cell toxicity, VDR inhibitor hit counter-screen; shares compounds with VDR inh; cytotoxicity counter-screen, cell viability, qHTS; Potency, µM (titrated, usually from 48.3 µM), hits mostly cytotoxic; actives 18% (n = 840); AID 602204; further: nearly all actives have a fitted effect of over 75% in size
A number is an active result; i = inactive; ? = inconclusive; nt = no result given; [ ] = dose if it differs, or a comment. The call rests on the fitted dose curve; in most records, active means well fitted curve in the direction sought with a large enough effect; inconclusive means small, poorly fitted or top-dose-only effect, or another doubt; inactive means no such curve, though single readings can be large; an effect the other way counts as inactive or inconclusive.

SMILES	G9a block	PLK1 PBD block	HP1b chromo inh	VDR inh	BAZ2B inh	JMJD2A Tudor inh	VDR inh confirm	VDR FP fluor	VDR bla	VDR viability
COc1ccccc1N1CCN(C(c2cccs2)C(C)NC(=O)c2ccco2)CC1 (stereo not drawn)	i	i	i	i	i	i	nt	nt	nt	nt
O=C(CCCSc1ccc(Cl)cc1)Nc1cc(S(=O)(=O)N2CCOCC2)ccc1O	?	3.4µM	?	?	?	56µM	4	3.2µM	i	i
CC1=NNC(=O)/C1=C\c1cn(-c2ccccc2)nc1-c1ccc(F)cc1	10µM	1.5µM	i	45µM	i	i	7.5	?	15µM	7.3µM
CS(=O)(=O)c1nc(-c2ccccc2)cc(C(F)(F)F)n1	?	24µM	i	?	i	i	8.9	4.5µM	18µM	24µM
O=[N+]([O-])c1ccc2c(c1)S(=O)(=O)C=C2	?	nt	nt	12.6µM	nt	nt	22.4	?	3.66µM	5.97µM
Cc1ccc(C(c2cc(Cl)c3cccnc3c2O)N2CCN(C)CC2)cc1 (stereo not drawn)	3.55µM	1.5µM	?	44.7µM	22.4µM	44.7µM	18.9	?	i	?
CCOC(=O)COc1ccc(Br)cc1/C=C\c1[nH]c(=O)[nH]c(=O)c1[N+](=O)[O-]	?	i	?	22µM	i	i	4.2	3.2µM	?	?
CCOC(=O)CC1=NN(c2ccccc2)C(=O)C1	nt	?	i	i	i	i	nt	nt	nt	nt
Cc1ccc(-c2ccc(/C=C3\C(=O)ON=C3c3ccccc3)o2)c([N+](=O)[O-])c1	i[0.501 µM]	1.7µM	i	28µM	10µM	22µM	3.8	?	18µM	13µM
Cc1c(Cl)cnc(NC(=O)COC(=O)C2CC3CCCC(C2)C3=O)c1Cl (stereo not drawn)	i[12.7 µM]	i	i	i	i	i	nt	nt	nt	nt
COc1ccc(/C=N/NC(=O)c2ccncc2)c(OC)c1	i	i	i	i	i	i	nt	nt	nt	nt
CCOc1ccc(/C=C/C(=O)c2c(O)c3ccccc3oc2=O)cc1	i	i	i	8.9µM	i	i	8.4	i	i	?
CCC(C)[C@@H](NC(=O)OC(C)(C)C)c1nnc(S(=O)(=O)Cc2cccc(C)c2)o1 (stereo partly drawn)	?	8.4µM	i	25µM	i	i	4.7	?	?	?
NC(=O)c1ccccc1NC(=O)CCCc1ccccc1	i[0.501 µM]	i	i	i	i	i	nt	nt	nt	nt
COc1cc(OC)cc(C(=O)Nc2nnc(Cc3ccc(OC)c(OC)c3)s2)c1	?	i	i	i	i	i	nt	nt	nt	nt
CCOc1ccc(S(=O)(=O)N2CN(c3cccc(C(C)=O)c3)c3nc4ccccc4nc32)cc1	nt	i	i	i	nt	i	nt	nt	nt	nt
CSc1nnc(NC(=O)c2nc(S(=O)(=O)Cc3cccc(C)c3)ncc2Cl)s1	4.5µM	?	i	14µM	i	?	4.2	?	5.8µM	16µM
CC(C)Oc1ccc(C(=O)NC2=NCCS2)cc1	3.5µM	27µM	?	79µM	i	i	24	?	i	i
COc1ccccc1CN1CCC2(CC1)CCN(C(=O)c1cccn1C)CC2	i[12.7 µM]	nt	nt	i	nt	nt	nt	nt	nt	nt
c1ccc(CCNCC2COc3ccccc3O2)cc1 (stereo not drawn)	i	i	i	i	i	i	nt	nt	nt	nt
Fc1ccc(NCc2ccccc2-c2nnc(-c3ccccc3Cl)o2)cc1Cl	i	nt	i	i	i	i	nt	nt	nt	nt
CCOC(=O)c1c(NC(=O)CSc2nnnn2-c2ccc(OC)cc2)sc(C)c1C	?	2.1µM	?	18µM	i	50µM	?	?	i	i
CC(C)c1nnc(NC(=O)c2nc(S(=O)(=O)Cc3ccccc3F)ncc2Cl)s1	20µM	i	i	20µM	?	i	8.4	3.2µM	18µM	21µM
Cc1cccc(CS(=O)(=O)c2ncc(Cl)c(C(=O)Nc3nnc(C(C)C)s3)n2)c1	?	?	i	8.9µM	?	?	6	3.5µM	8.2µM	13µM
O=C(CCS(=O)(=O)c1nc(-c2cccs2)cc(C(F)(F)F)n1)Nc1ccc(Br)cc1	i	nt	i	14.1µM	i	i	3.55	3.98µM	?	?
SMILES	G9a block	PLK1 PBD block	HP1b chromo inh	VDR inh	BAZ2B inh	JMJD2A Tudor inh	VDR inh confirm	VDR FP fluor	VDR bla	VDR viability
COc1cccc(CNCCCSc2nnnn2C)c1	i	nt	i	i	i	i	nt	nt	nt	nt
CCOc1cc(/C=N/Nc2ncnc(Cl)c2N)ccc1O	?	i	i	i	i	i	nt	nt	nt	nt
COc1ccc(C(=O)/C=C/c2ccccc2OC)c(OC(=O)c2ccc([N+](=O)[O-])cc2)c1	nt	i	i	i	nt	i	nt	nt	nt	nt
N#CC1=C(Nc2ccccc2Cl)SC(c2ccccc2O)NC1=O (stereo not drawn)	i[2.33 µM]	?	i	20µM	i	?	3.8	?	i	i
CCC(=O)Nc1ccccc1-c1nc2ccccc2n(C(C)C(=O)Nc2ccc(OC)cc2)c1=O (stereo not drawn)	i	nt	i	i	i	i	nt	nt	nt	nt
FC(F)(F)c1ccc2c(c1)[nH]c(=S)n2C1CC1	?	i	i	i	i	i	nt	nt	nt	nt
N[C@H](Cn1ccc(=O)n(Cc2ccccc2C(=O)O)c1=O)C(=O)O	nt	nt	nt	i	nt	nt	nt	nt	nt	nt
Cc1c(CC(=O)N2CCCCC2)c(=O)oc2c(C)c3occ(C(C)(C)C)c3cc12	i	nt	i	i	i	i	nt	nt	nt	nt
Cc1cc(=O)n2nc(N3CCC(C(=O)NCc4cccc(Cl)c4)CC3)sc2n1	nt	i	i	i	i	i	nt	nt	nt	nt
COc1ccc(CN2CCCCCC2)cc1OC	nt	i	i	i	nt	?	nt	nt	nt	nt
CC(=O)NC(c1ccc(F)c(F)c1)c1nc(-c2ccc(C)c(C)c2)cs1 (stereo not drawn)	nt	i	nt	nt	nt	nt	nt	nt	nt	nt
O=C(CCS(=O)(=O)c1nc(-c2ccc3c(c2)OCO3)cc(C(F)(F)F)n1)Nc1ccc(F)cc1F	i	nt	i	39.8µM	i	i	11.2	14.1µM	?	i
CCOc1ccc(/C=C/C(=O)Nc2sc3c(c2C(=O)OC)C(C(=O)OC)CC3)cc1 (stereo not drawn)	1.1µM	nt	?	22µM	?	56µM	?	3.5µM	13µM	?
Cc1ccc(CS(=O)(=O)c2ncc(Cl)c(C(=O)Nc3nnc(C(C)C)s3)n2)cc1	45µM	?	i	13µM	i	?	6.7	3.2µM	9.2µM	18µM

Screens: PubChem, National Center for Advancing Translational Sciences (NCATS)
